High-throughput results: PubChem BioAssay, National Center for Advancing Translational Sciences (NCATS)
Hits are enriched below; roughly 4.6% of the tested compounds scored in any of these assays.
TRHR PAM = TRH receptor (human) allosteric enhancement. enhancement, % at 2 µM. actives 0.66% (n = 360,000). TRHR cells, fluo-8 calcium fluorescence, EC20 TRH enhancement; in the data active = enhancement above about 30%; note: 0% is about no effect
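TRHR-expressing cells loaded with fluo-8 calcium dye were read kinetically (ex 480/em 530) during compound addition, then stimulated with an EC20 of TRH (10 nM final). Enhancement of the Gq-mediated intracellular calcium response was scored.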
TRHR agonist = activates the human TRH receptor; P34981; TRHR cells, calcium flux fluo-8, FDSS agonist mode; activation, % at 2 µM; actives 0.18% (n = 360,000); AID 493084; note: 0% is about no effect
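TRHR-expressing cells loaded with fluo-8 calcium dye; 23 nL library compound pin-transferred, kinetic FDSS fluorescence (Ex 480/Em 530) recorded about 180 s for agonist-induced calcium release, before a 10 nM TRH EC20 addition for potentiator mode.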
D1 potentiator = human D1 dopamine receptor positive modulation; P21728; HEK293 TREx D1 cells, calcium flux, dopamine EC20 potentiation; potentiation, % at 10 µM; actives 0.036% (n = 360,000); in the data active = potentiation above about 30%; note: 0% is about no effect
Target sequence (P21728 whole entry, looked up): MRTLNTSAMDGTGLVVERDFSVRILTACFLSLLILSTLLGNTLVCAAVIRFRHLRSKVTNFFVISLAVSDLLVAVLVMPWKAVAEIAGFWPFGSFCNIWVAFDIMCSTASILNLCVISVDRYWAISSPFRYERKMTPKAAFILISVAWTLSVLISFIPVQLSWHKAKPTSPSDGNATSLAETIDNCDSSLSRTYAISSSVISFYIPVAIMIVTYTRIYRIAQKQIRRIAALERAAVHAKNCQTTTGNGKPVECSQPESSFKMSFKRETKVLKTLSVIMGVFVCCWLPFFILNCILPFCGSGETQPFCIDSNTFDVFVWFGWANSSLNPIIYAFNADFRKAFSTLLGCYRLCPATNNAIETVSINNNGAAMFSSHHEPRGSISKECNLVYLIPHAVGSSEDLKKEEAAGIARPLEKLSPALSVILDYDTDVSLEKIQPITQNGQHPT
D1 ag = human D1 receptor agonism. P21728. HEK293 T-REx D1 cells, calcium flux, agonist mode. activation, % at 2 µM. actives 1% (n = 360,000); note: 0% is about no effect
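Inducible HEK293 T-REx D1 cells, force-coupled to calcium signalling, were plated at 4000 cells/well with tetracycline and held overnight at 30 C. After no-wash calcium dye loading, compound-evoked calcium rise over 180 s flagged agonists.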
Epigenetic reg = regulators of epigenetic silencing causing reporter derepression in mouse cells. murine LDR cells, GFP reporter derepression, 30 h. Potency, µM (highest dose often 53.9 µM), without a hit: at the highest dose GFP activation, most hits filed as activators. actives 0.2% (n = 280,000). AID 1865; active = well fitted activation curve with a large enough effect; inconclusive = small, poorly fitted or top-dose-only effect; note: potency is the fitted concentration of half-maximal effect; % of control where 0% means no effect; nearly all actives have a fitted effect of over 60% in size
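Reporter derepression read as number of fluorescent GFP-positive objects, 20-120 um in size, counted by laser-scanning cytometer. Mouse LDR line with an epigenetically silenced CMV-GFP locus; compound incubation 30 h, 37 C.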
D1 antag = human D1 dopamine receptor antagonism | HEK293 TREx D1 cells, calcium flux, dopamine EC80; stronger effect = lower value | activity change, negative = inhibition, % at 10 µM | actives 3.2% (n = 360,000) | AID 504652 | P21728; in the data active = activity change below about -30%; note: % is set by controls: 0 for no effect and ±100 for the full control effect
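Tetracycline-induced HEK293 Trex D1 cells, force-coupled to calcium, dye-loaded; compounds added and read 180 s, then EC80 dopamine added and calcium flux tracked kinetically another 180 s.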
Starred values were filed as active, the others as inactive; ? = inconclusive; · = no result given; ! = not active in a repeat; [ ] = another dose, or the depositor's remark. Cut-off read from the data, not from the text of the source, unless noted: active = activation above about 30%; inactive = the rest.

SMILES	TRHR PAM	TRHR agonist	D1 potentiator	D1 ag	Epigenetic reg	D1 antag
Cc1ccc(NC(=O)c2oc3ccc(S(=O)(=O)N4CCCCC4)cc3c2C)cc1C	-3	0	-1	-2	3%	-31*
COc1cccc(C2CC(=O)Nc3c2c(=O)n(C)c2ncnn32)c1OC (centres undefined)	14	-2	-5	0	0%	4
COc1ccc(S(=O)(=O)NC2CCN(C#N)CC2)cc1	0	2	-1	0	·	-11
Cc1cccc(C(=O)Nc2oc(-c3ccccc3)cc2C#N)c1	-3	0	-4	6	2%	-49*
CC1CCCCC12NC(=O)N(CC(=O)N1CCN(S(=O)(=O)Cc3ccccc3)CC1)C2=O (centres undefined)	9	1	-5	1	·	-35*
O=C(Nc1ccc2c(c1)OCO2)c1cnn2c(C(F)(F)F)cc(-c3ccco3)nc12	1	0	0	-1	0%	2
COc1ccc(CCNC(=O)c2c(N)no[n+]2[O-])cc1OC	-3	0	-5	0	-5%	-31*
Cc1cc(O)ccc1N/C=C1\CCCC1=O	3	0	1	7	5%	16
O=C(NCc1cccs1)C1CCC(CNS(=O)(=O)c2cccc3nsnc23)CC1 (centres undefined)	10	0	-4	5	-1%	-2
CC(C)(C)C1CCC2(CC1)NC(CO)(CO)CO2 (centres undefined)	10	1	-1	1	0%	-34*
CCOc1cccc(C(=O)N2CCC(c3nc4ccccc4s3)CC2)c1	5	0	-2	0	-2%	-36*
COc1ccc(OCC(=O)N2CCC(c3nc4ccccc4s3)CC2)cc1	-1	0	-1	5	-3%	-11
CC(C)N1C(=O)C(O)(c2c[nH]c3ccccc23)c2ccccc21 (centres undefined)	-1	-5	-3	1	-1%	4
Cc1ccn2c(Nc3c(C)cccc3C)c(-c3ccsc3)nc2c1	-6	0	3	0	1%	5
CC(=O)Nc1cccc(OCC(O)Cn2c(C)nc3ccccc32)c1 (centres undefined)	-3	0	-4	0	-1%	-69*
CCCCCCN(C(=O)CCCCCN1C(=O)NC(c2ccccc2)C(C(=O)OCc2ccccc2)=C1C)C(C(=O)NCCCC)c1ccc(OCC(=O)OC)c(C(=O)OC)c1 (centres undefined)	2	0	-5	38*	-5%	-54*
Cc1cnc(C(=O)OCC(=O)Nc2ccc(C)c(S(=O)(=O)N3CCCCCC3)c2)cn1	33*	0	-2	1	-1%	12
CCN(CC)S(=O)(=O)c1ccc(NC(=O)[C@H](CSCc2ccccc2)N2Cc3ccccc3C2=O)cc1	17	2	-5	8	-1%	-15
COc1ccc(OC)c(C2CC(=O)Nc3c2c(=O)n(C)c2ncnn32)c1 (centres undefined)	5	-2	-3	0	0%	3
O=C(CN1CCOCC1)Nc1cc(C(F)(F)F)ccc1Cl	-2	-2	-3	3	0%	1
CO[C@H]1COC(=O)C/C=C\[C@H](C)[C@@H](NS(=O)(=O)c2ccc(C)cc2)COC(=O)CCC[C@@H]1C	·	·	·	·	1%[10.1 µM]	·
O=C(c1ccccc1)c1ccc(OCC(O)CNCc2ccc(Cl)cc2)cc1 (centres undefined)	13	-1	5	75*	·	-2
Cc1nn(CC(=O)Nc2cccc(C(F)(F)F)c2)c(=O)c2nn(-c3ccccc3)c(C)c12	6	0	-3	1	2%	7
CCOc1cc(C2C(C#N)=C(N)OC3=C2C(=O)CC(C)(C)C3)cc([N+](=O)[O-])c1O (centres undefined)	-4	0	-3	4	3%	10
O=C(CNc1cccc2ccccc12)N/N=C/c1ccc(OC(=O)/C=C/c2ccco2)cc1	-2	0	-3	3	0%	-70*
SMILES	TRHR PAM	TRHR agonist	D1 potentiator	D1 ag	Epigenetic reg	D1 antag
COc1ccc(CCNC(=O)CCc2cn(Cc3ccccc3Cl)c3ccccc23)c(OC)c1	-7	1	-2	4	4%	-36*
CSc1ccc(/C=C/c2nc3ccccc3n2S(=O)(=O)c2ccc(Br)cc2)cc1	-5	-2	1	9	-3%	-30*
Cc1sc2ncn(CC(=O)NCCCOC(C)C)c(=O)c2c1S(=O)(=O)N1CCN(c2ncccn2)CC1	-3	0	-14	1	0%	-64*
COc1cccc(CNC(=O)c2cc3c(s2)-c2c(C)cccc2OC3)c1	14	0	-8	2	2%	-36*
CCC1Sc2ccc(S(=O)(=O)Nc3ccc(OC)cc3)cc2NC1=O (centres undefined)	1	5	-5	30*	·	-36*
COc1cc(/C=N/NC(=O)c2ccc3nc[nH]c3c2)cc(OC)c1OC	14	2	-1	0	1%	7
Cc1cccc(CCNC(=O)C2CCC(CNS(=O)(=O)c3c(C)cc(C)cc3C)CC2)c1 (centres undefined)	1	0	1	9	0%	-6
Cc1ccc2c(c1)-c1c(cnn1CC(=O)O)CO2	3	-1	0	3	-3%	-12
Cc1onc(C(=O)NCc2ccccn2)c1[N+](=O)[O-]	1	1	-8	1	1%	-7
CCc1ccccc1NC(=O)CSc1nc2c(oc3ccccc32)c(=O)n1-c1ccccc1	0	0	2	4	0%	-10
Cc1c(O)c(S(=O)c2ccccc2)c(=O)n(-c2ccccc2)c1-c1ccccc1 (centres undefined)	32*	1	-2	4	-2%	1
COC(=O)c1cc(NC(=O)Nc2ccc3snnc3c2)cc(C(=O)OC)c1	3	0	-4	7	8%	-13
CCOc1cc(CNCCCN2CCOCC2)cc(Br)c1OCc1ccccc1Cl	11	2	0	67*	1%	-12
COc1ccc(NC(=O)CCC(=O)c2cccs2)cc1Cl	11	0	0	2	·	-3
Cc1ccc(C(=O)O/N=C/c2ccc3c(c2)OCO3)cc1	6	1	-10	6	1%	-67*
COc1cc(NC(=O)CCc2c(C)nc3c(-c4ccc(F)cc4)c(C)nn3c2C)cc(OC)c1OC	4	0	-8	0	0%	-41*
Cc1ccc2nc(Nc3cccc(C(F)(F)F)c3)c3nnnn3c2c1	-4	0	-2	0	6%	1
CCOC(=O)C1=C(COC(=O)c2ccc(OC)c(OC)c2OC)NC(=O)NC1C (centres undefined)	-5	-1	-3	11	·	-44*
CC1(C)CC(NC(=O)c2sc3cc(Cl)ccc3c2Cl)CC(C)(C)N1	9	1	-10	8	1%	-37*
NC(=O)c1ccccc1NC(=O)c1ccccc1Cl	-2	-1	-5	0	0%	-7
Fc1ccccc1COc1ccc(Br)cc1CNCC1CCCO1 (centres undefined)	-3	0	-12	12	-3%	-50*
